In patent US5487994, “Insertion and deletion mutants of FokI restriction endonuclease” (The Johns Hopkins University):

B1: hemi-methylated substrate (GGATG strand) (dsDNA)
DNA 1: CTAGAGTCAGAATTCGAAGACTTGCCGGATGATCTGCAGGCCAGCTGTGGCGTCTAAATTGA
DNA 2: AGCTTCAATTTAGACGCCACAGCTGGCCTGCAGATCATCCGGCAAGTCTTCGAATTCTGACT
modifications: N6-methyladenine in GGATG strand of FokI site
B2: fully methylated substrate (dsDNA)
DNA 1: B1 DNA 1
DNA 2: B1 DNA 2
modifications: N6-methyladenine in both strands of FokI site
B3: hemi-methylated substrate (CATCC strand) (dsDNA)
DNA 1: B1 DNA 1
DNA 2: B1 DNA 2
modifications: N6-methyladenine in CATCC strand of FokI site

Biological target: FokI endonuclease wild-type (Flavobacterium okeanokoites, UniProt P14870 P14870:2-579)
Sequence (P14870 2-579, one chain of several): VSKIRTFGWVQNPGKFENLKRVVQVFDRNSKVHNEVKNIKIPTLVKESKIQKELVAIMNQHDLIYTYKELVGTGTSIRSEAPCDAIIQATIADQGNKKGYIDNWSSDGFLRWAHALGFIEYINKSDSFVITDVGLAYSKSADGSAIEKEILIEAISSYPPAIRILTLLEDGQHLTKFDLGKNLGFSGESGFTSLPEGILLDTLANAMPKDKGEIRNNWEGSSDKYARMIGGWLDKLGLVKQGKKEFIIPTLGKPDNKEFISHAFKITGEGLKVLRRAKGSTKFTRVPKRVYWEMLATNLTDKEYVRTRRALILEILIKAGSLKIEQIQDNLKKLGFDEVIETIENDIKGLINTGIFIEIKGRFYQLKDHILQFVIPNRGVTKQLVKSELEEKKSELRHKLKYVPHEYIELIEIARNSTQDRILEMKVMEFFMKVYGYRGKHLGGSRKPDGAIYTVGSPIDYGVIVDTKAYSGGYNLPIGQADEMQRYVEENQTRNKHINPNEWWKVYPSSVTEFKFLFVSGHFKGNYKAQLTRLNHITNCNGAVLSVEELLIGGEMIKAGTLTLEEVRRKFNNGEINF
Test: filter; with poly(dI-dC), 1 mM EDTA, 22 C
Details: tags: expressed in E. coli RR1 from pRRSfokIR; label: 32P
Description: The filter binding assays were performed in duplicate using *Fok*I or mutant enzymes and the four different synthetic substrates, SEQ ID NO:12, SEQ ID NO:13, hemi-methylated oligonucleotide of SEQ ID NO:12 and hemi-methylated oligonucleotide of SEQ ID NO:13. Nine different concentrations for each of the enzymes were made by serial dilutions ([…], 2000, 667, 222, 74.1, 24.7, 8.23, 2.74 and 0.914 nM). The enzymes were mixed with 40 nM of each labelled substrate along with 50 μg/ml p(dI-dC) and 50 μg/ml BSA in 50 μl of buffer A[10 mM Tris. phosphate (pH 8.0), 7 mM 2-mercaptoethanol, 1 mM EDTA, 50 mM NaCl, and 10% (vol/vol) glycerol]. The samples were incubated at 22° C. for 1 hr and then loaded on to nitrocellulose filters. The filters were washed twice with 0.5 ml of buffer A, dried and counted using the scintillation counter.
Why does the four amino-acid residue insertions enable the mutant enzymes to cleave hemi-methylated DNA and not the larger inserts? The four codon insertions could increase the affinity of the mutants for the hemi-methylated DNA. The binding affinities of wild-type enzyme and both four codon insertion mutants were compared by filter binding assays using the synthetic oligonucleotide substrates (FIGS. 9A, 9B and 9C). The binding affinities were measured in the presence of non-specific DNA, poly dI-dC.

Q: For B1, which binding signal is on record?
A: Its binding signal is ~100 fold less efficient than unmethylated.

Q: For B2, which binding signal is on record?
A: Its binding signal is ~100 fold less efficient than unmethylated.

Q: B3 was tested. Which binding signal did it give?
A: Its binding signal is ~100 fold less efficient than unmethylated.
